From PubChem BioAssay
FBW7 act = activators of human E3 ligase FBW7; Q969H0; AlphaScreen FBW7–phospho-cyclin E peptide binding, activator screen; normalized activity (activation), % at 26.1 µM; 650,000 tested, 0.13% active; AID 1259310; in the data active means normalized activity above about 1.9%;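 further: purified mutant Fbw7 with reduced substrate affinity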
Target sequence (Q969H0 whole entry, looked up): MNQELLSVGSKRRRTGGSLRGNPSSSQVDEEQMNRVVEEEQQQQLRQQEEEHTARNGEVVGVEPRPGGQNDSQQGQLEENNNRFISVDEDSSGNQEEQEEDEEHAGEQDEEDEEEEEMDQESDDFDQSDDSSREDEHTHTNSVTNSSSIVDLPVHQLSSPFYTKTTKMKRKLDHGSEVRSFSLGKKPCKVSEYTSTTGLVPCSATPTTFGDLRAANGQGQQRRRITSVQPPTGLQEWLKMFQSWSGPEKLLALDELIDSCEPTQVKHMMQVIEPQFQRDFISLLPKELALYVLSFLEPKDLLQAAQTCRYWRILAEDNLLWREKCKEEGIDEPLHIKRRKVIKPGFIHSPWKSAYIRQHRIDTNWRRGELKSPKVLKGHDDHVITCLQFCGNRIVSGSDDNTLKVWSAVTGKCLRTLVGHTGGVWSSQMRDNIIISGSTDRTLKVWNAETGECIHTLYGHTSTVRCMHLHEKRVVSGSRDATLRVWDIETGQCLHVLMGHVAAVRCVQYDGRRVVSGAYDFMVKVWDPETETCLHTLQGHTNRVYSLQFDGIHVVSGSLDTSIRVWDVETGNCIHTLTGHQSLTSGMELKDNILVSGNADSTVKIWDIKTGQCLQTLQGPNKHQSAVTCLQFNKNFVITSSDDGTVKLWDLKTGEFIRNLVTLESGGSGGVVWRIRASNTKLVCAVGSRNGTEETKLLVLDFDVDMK
MITF inh = blocks human microphthalmia-associated transcription factor. O75030. AlphaScreen MITF homodimerization, bead proximity signal. inhibition, % at 2.6 µM. 650,000 tested, 0.91% active; in the data active means inhibition above about 50%;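 further: 0% = vehicle wells with protein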
GPR151 activ = human GPR151 activation | AID 1508602 | 650,000 tested, 1% active | activation, % at 11.2 µM | PathHunter beta-arrestin GPR151 cells, luminescence; in the data active means activation above about 4.9%;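 further: 0% = median of compound wells and 100% = cells with positive control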
TEAD-YAP inh = TEAD-YAP interaction inhibition; 640,000 tested, 1.4% active; HEK-TIYL cells, TEAD-Gal4/YAP UAS-luciferase luminescence; inhibition, % at 9.12 µM; AID 1259422; in the data active means inhibition above about 32%;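 further: 0% = median of test compound wells and 100% = reference inhibitor wells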
The depositor's hits bear a star. In the library only some 3.5% were active in any assay of this set; here they are far more common.

SMILES	FBW7 act	MITF inh	GPR151 activ	TEAD-YAP inh
Cc1ccnc(NC(=O)CCC(=O)N(CC(=O)NC(C)(C)C)Cc2ccccc2)c1	0	0	1	14
Cc1cccc(N2C(=O)c3nccnc3C2=O)c1	0	-1	1	1
Cc1cc2nc(-c3cccc(NC(=S)NC(=O)c4ccco4)c3)oc2cc1C	1	10	-1	47*
COC(=O)c1ccccc1NC(=O)CSc1nc2ccccc2c(=O)[nH]1	0	2	0	5
CC(=O)NC1CCC2C3CC=C4CC(OC(C)=O)CC[C@]4(C)C3CC[C@]12C (some centres undefined)	0	4	2	1
c1ccc(Cc2nc(NCC3COc4ccccc4O3)c3c4c(sc3n2)CCCC4)cc1 (centres undefined)	0	9	1	-6
Cc1ccccc1OCC(=O)Nc1ccc(Oc2ccc3c(c2)C(=O)NC3=O)cc1	0	11	1	52*
CCC(=O)N(C1=C(NC)C(=O)c2ccccc2C1=O)C(C)C	0	-10	-2	85*
CCOC(=O)c1c(C)[nH]c2ccc(Oc3nc(OC)cc(OC)n3)cc12	0	-3	2	41*
O=c1c(-c2ccc3c(c2)OCCCO3)coc2cc(O)cc(O)c12	0	6	-1	66*
COc1cc(Nc2ccnc(NCc3ccc4c(c3)OCO4)n2)cc(OC)c1OC	0	2	1	35*
O=C1CC(c2ccccc2)c2c(ccc3ccccc23)N1 (centres undefined)	0	13	1	9
O=C(NCc1ccco1)c1cccn2c(=O)c3cc4ccccc4cc3nc12	0	-5	-1	-8
COc1ccccc1-n1c(SCC(=O)Nc2nc(C)cs2)nnc1-c1cccnc1	0	11	-1	53*
COc1ccc(-c2cn3c(n2)sc2cc(C)ccc23)cc1	0	-5	-2	24
CCc1c(C)sc2nc(C(C)C)n3c(=O)n(Cc4ccccn4)nc3c12	0	1	2	9
c1ccc(-n2ncc3c(Nc4cccc5c4CCCC5)ncnc32)cc1	0	5	4	-1
Cc1cccc(CNC(=O)CN(C)c2nnc(N3CCCC3=O)s2)c1	0	-12	-1	-10
Cc1nn2c(nc(N3CCOCC3)c3ccccc32)c1/C=C(\C#N)c1ccc([N+](=O)[O-])cc1	0	11	0	3
OC1CCN(Cc2ccc(Cl)cc2)CC1	0	28	0	1
CCCCOc1ccc(-c2cnc(S(C)(=O)=O)nc2)cc1	0	0	2	46*
Cc1sc2ncnc(Sc3nnc(N)s3)c2c1C	0	0	1	37*
COCc1ccc(C(=O)N2CCOc3ccc(C(O)C4CCCCC4)cc3C2)o1 (centres undefined)	0	17	-2	10
Cc1ccc(O)c(NC(=O)c2ccc(N3C(=O)c4ccc([N+](=O)[O-])cc4C3=O)cc2)c1	0	-26	0	55*
CC1=CC2=NC(=O)/C(=C\c3ccc(-c4ccccc4Cl)o3)C(=N)N2O1	0	8	1	3
SMILES	FBW7 act	MITF inh	GPR151 activ	TEAD-YAP inh
CCN(CC)CCCNCC(=O)Nc1cc(C)on1	1	1	-2	8
COCC(=O)N/N=C(\C)CC(=O)NCc1ccc(OC)cc1	2.1*	10	-1	-14
CCOc1ccc(-n2nnnc2-c2nc3ccccc3s2)cc1	0	14	1	42*
Cc1ccc(/C=C2/SC(=S)N(C(CCC(=O)O)C(=O)O)C2=O)o1 (centres undefined)	-2	55*	1	-8
CCOC(=O)C1CCN(C(=O)CN(c2ccc(Cl)cc2)S(C)(=O)=O)CC1	0	-3	0	3
COc1cc2c(C(=O)N(C)c3ccccc3C)cn(CC(C)C)c(=O)c2cc1OC	2.2*	-9	1	-17
CCOC(=O)CSC1=C(C#N)C(c2ccco2)C(C(=O)Nc2ccccc2F)=C(C)N1 (centres undefined)	0	12	1	45*
Cc1ccc2c(=O)cc(-c3cc(C(=O)O)cc4c3OCOC4)oc2c1	0	14	0	10
N#C/C(=C\c1c[nH]c2ccccc12)C(=O)N1CCc2ccccc2C1	0	-12	-1	-10
Cc1cc(Nc2ccc(Br)cc2)nc(-n2nc(C)cc2C)n1	1	4	0	64*
OCCNc1nccn2c(-c3ccccc3CO)cnc12	2.1*	3	0	-4
Cc1ccc(-c2csc3ncn(Cc4cccc(F)c4)c(=O)c23)cc1	0	-17	0	-1
Cc1cccc(-n2nnnc2Sc2ccc([N+](=O)[O-])c3cnccc23)c1	0	6	3	46*
CC(=O)NC(=S)Nc1ccc(S(=O)(=O)N(C)Cc2ccccc2)cc1	0	11	-1	12
c1ccc(-c2cc(N3CCc4ccccc4C3)nc(-c3ccccn3)n2)nc1	-1	85*	1	69*
O=C1NC(=S)N/C1=C/c1ccc(-c2ccccc2C(=O)O)o1	0	8	2	0
O=c1c(Nc2ccccc2)c(-c2ccc(Cl)cc2)c1=O	0	9	-1	47*
Cc1ccc(-c2nnc3c4ccccc4c(C)nn23)cc1NC(=O)CN1CCCCC1	0	-7	-1	4
O=C(NC1=NCCS1)C12CC3CC(CC(Cl)(C3)C1)C2	0	9	0	2
c1ccc2oc(-c3ccc(OC4CCNCC4)cc3)cc2c1	0	-4	2	68*
CCOC(=O)c1ccc(NC(=O)CC23CC4CC(CC(C4)C2)C3)cc1	0	10	-1	69*
COc1ccc(-c2nsc3c(N4CCCCC4)ncnc23)cc1	0	-12	-1	83*
CN(C)c1ccc(/C=c2\sc3nc4ccccc4n3c2=O)cc1	0	-10	-1	74*
Cn1cccc1/C=C1\CCc2ccccc2C1=O	0	7	-8	64*
COC(=O)c1c(NC(=O)c2ccc(Cl)cc2)sc2c1CCN(C(C)=O)C2	3.3*	-16	0	13
SMILES	FBW7 act	MITF inh	GPR151 activ	TEAD-YAP inh
COc1ccc(C2=CC(c3ccc(OC)c(OC)c3)n3ncnc3N2)cc1 (centres undefined)	0	12	-1	43*
CCOc1ccc2oc(C(=O)Nc3nn[nH]n3)c(C)c2c1	0	-4	4	0
CCOc1cc(CN2CCN(Cc3cccc(C)c3)CC2)ccc1OC	0	14	-1	5
O=C1C=C(C(F)(F)C(F)(F)F)Nc2ccccc2N1	0	-7	1	-1
COc1ccc(NC(=O)CNC(=O)c2nn(-c3ccc(OC)c(OC)c3)c(=O)c3ccccc23)cc1OC	0	4	-1	34*
COc1ccc(-c2nc(CS(=O)(=O)CC(=O)NCc3ccccc3C)c(C)o2)cc1	0	-18	-1	1
Cc1ccc(S(=O)(=O)Nc2cc(-n3c(C)nc4ccccc4c3=O)ccc2F)cc1C	1	2	2	-5
O=C(Nc1nc(-c2cccc([N+](=O)[O-])c2)cs1)c1ccc(S(=O)(=O)N2CCc3ccccc3C2)cc1	0	6	0	-5
O=c1ncn(C2OC(CO)C(O)C2O)c(=O)[nH]1 (centres undefined)	0	0	0	74*
